Assay results: PubChem BioAssay (EPA / NIEHS)
Some structures have more than one record in an assay (separate samples or runs), and their calls can disagree. Activity calls are given as the source filed them. How the source made its calls: active means hit-call score of the fitted dose curve at least 0.9, where 1 is the maximum; inactive means score below 0.9.

Tests used:
[1] = read-out: Interferon-gamma inducible Protein 10 (IP10), CXCL10 (gene 3627); assay: BSK_hDFCGF_IP10: BioMAP Diversity Plus: hDFCGF Assay for Interferon-gamma inducible Protein 10 (IP10) Biomarker Activity (AID 2283053); settings: primary human foreskin fibroblasts; actives raise or lower the signal
Method in brief: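 ELISA quantification of IP-10 after a 24 h chemical exposure of human dermal foreskin fibroblast primary cultures. Both increases and decreases versus DMSO fitted.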

[2] = read-out: Urokinase-type plasminogen activator receptor (uPAR), PLAUR (gene 5329); assay: BSK_CASM3C_uPAR: BioMAP Diversity Plus: CASM3C Assay for Urokinase-type plasminogen activator receptor (uPAR) Biomarker Activity (AID 2283054); settings: primary human coronary artery smooth muscle cells; actives raise or lower the signal;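 further: cell-surface uPAR protein level quantified by ELISA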
[3] = read-out: Vascular cell adhesion molecule 1 (VCAM1), VCAM1 (gene 7412); assay: BSK_CASM3C_VCAM1: BioMAP Diversity Plus: CASM3C Assay for Vascular cell adhesion molecule 1 (VCAM1) Biomarker Activity (AID 2283055); settings: primary human coronary artery smooth muscle cells; actives raise or lower the signal;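 further: VCAM-1 protein level quantified by ELISA on the cells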
[4] = read-out: Collagen III, COL3A1 (gene 1281); assay: BSK_hDFCGF_CollagenIII: BioMAP Diversity Plus: hDFCGF Assay for Collagen III Biomarker Activity (AID 2283056); settings: primary human foreskin fibroblasts; actives raise or lower the signal
Method in brief: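 Human foreskin fibroblast primary cultures sampled 24 h after dosing; Collagen III quantified by ELISA. Signal fitted bidirectionally against DMSO baseline.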

[5] = read-out: Epidermal growth factor receptor (EGFR), EGFR (gene 1956); assay: BSK_hDFCGF_EGFR: BioMAP Diversity Plus: hDFCGF Assay for Epidermal growth factor receptor (EGFR) Biomarker Activity (AID 2283057); settings: primary human foreskin fibroblasts; actives raise or lower the signal
Method in brief: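 EGFR levels by ELISA in human dermal fibroblast cultures, 24 h post-treatment, fitted bidirectionally versus DMSO. Parallel wells stained with sulforhodamine B to detect overt cytotoxicity.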

[6] = read-out: Interleukin-8 (IL8), CXCL8 (gene 3576); assay: BSK_hDFCGF_IL8: BioMAP Diversity Plus: hDFCGF Assay for Interleukin-8 (IL8) Biomarker Activity (AID 2283058); settings: primary human foreskin fibroblasts; actives raise or lower the signal
Method in brief: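 Primary human foreskin fibroblasts (hDFCGF system) dosed with chemical; IL-8 measured by ELISA 24 hours later. Bidirectional curve fitting relative to DMSO baseline; cytotoxicity tracked in parallel cultures by SRB total protein staining.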

[7] = BSK_hDFCGF_Proliferation: Cell Proliferation Assessment in the BioMAP Diversity Plus: hDFCGF Assay (AID 2283059); settings: primary human foreskin fibroblasts;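 further: curves fitted for both rise and fall of signal versus DMSO baseline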
Method in brief: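 This proliferation readout used SRB total-protein staining of human foreskin fibroblasts […], normalized to DMSO with bidirectional curve fitting.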

[8] = read-out: Macrophage colony-stimulating factor (MCSF), CSF1 (gene 1435); assay: BSK_hDFCGF_MCSF: BioMAP Diversity Plus: hDFCGF Assay for Macrophage colony-stimulating factor (MCSF) Biomarker Activity (AID 2283060); settings: primary human foreskin fibroblasts; actives raise or lower the signal
Method in brief: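 Human foreskin fibroblast primary cultures; M-CSF measured by ELISA 24 hours after chemical dosing. Bidirectional fitting relative to DMSO, with overt cytotoxicity tracked by parallel SRB total-protein staining (0.1% SRB, 10% TCA fixation, 560 nm).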

[9] = BSK_hDFCGF_SRB: Viability Assessment in the BioMAP Diversity Plus: hDFCGF Assay (AID 2283061); settings: primary human foreskin fibroblasts;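 further: cells exposed to compound for 24 h before the read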
Method in brief: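 Human foreskin fibroblasts in 96-well plates were treated 24 h. Total protein was measured by 0.1% SRB staining after 10% TCA fixation, read at 560 nm. Data were fitted bidirectionally against DMSO.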

[10] = read-out: TIMP metallopeptidase inhibitor 1 (TIMP1), TIMP1 (gene 7076); assay: BSK_hDFCGF_TIMP1: BioMAP Diversity Plus: hDFCGF Assay for TIMP metallopeptidase inhibitor 1 (TIMP1) Biomarker Activity (AID 2283062); settings: primary human foreskin fibroblasts; actives raise or lower the signal
Method in brief: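 Human foreskin fibroblast primary cultures dosed for 24 h; secreted/surface TIMP-1 quantified by ELISA. Bidirectional curve fitting against DMSO baseline; cytotoxicity tracked in parallel cultures by SRB total-protein staining.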

[11] = read-out: Monokine induced gamma interferon (MIG), CXCL9 (gene 4283); assay: BSK_hDFCGF_MIG: BioMAP Diversity Plus: hDFCGF Assay for Monokine induced gamma interferon (MIG) Biomarker Activity (AID 2283063); settings: primary human foreskin fibroblasts; actives raise or lower the signal
Method in brief: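 MIG/CXCL9 measured by ELISA 24 h after dosing primary human skin fibroblasts. Activity fitted in both directions against DMSO controls. Cytotoxicity was checked in parallel cultures by SRB staining read at 560 nm.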

[12] = read-out: Matrix Metallopeptidase 1 (MMP1), MMP1 (gene 4312); assay: BSK_hDFCGF_MMP1: BioMAP Diversity Plus: hDFCGF Assay for Matrix Metallopeptidase 1 (MMP1) Biomarker Activity (AID 2283064); settings: primary human foreskin fibroblasts; actives raise or lower the signal
Method in brief: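 ELISA read-out of MMP1 from human foreskin fibroblasts (primary skin cells), 24 h post-dose. Gain or loss of signal was fitted bidirectionally versus DMSO negative control; cytotoxicity was checked by SRB in parallel cultures.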

[13] = read-out: Vascular cell adhesion molecule 1 (VCAM1), VCAM1 (gene 7412); assay: BSK_hDFCGF_VCAM1: BioMAP Diversity Plus: hDFCGF Assay for Vascular cell adhesion molecule 1 (VCAM1) Biomarker Activity (AID 2283065); settings: primary human foreskin fibroblasts; actives raise or lower the signal;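 on AC50: VCAM-1 protein level quantified by ELISA after 24 h chemical exposure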
Method in brief: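 Human foreskin fibroblast primary cells dosed with chemical, VCAM-1 measured by ELISA at 24 h. Bidirectional curve fitting relative to DMSO as negative control/baseline.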

[14] = read-out: Plasminogen activator inhibitor-1 (PAI1), SERPINE1 (gene 5054); assay: BSK_hDFCGF_PAI1: BioMAP Diversity Plus: hDFCGF Assay for Plasminogen activator inhibitor-1 (PAI1) Biomarker Activity (AID 2283066); settings: primary human foreskin fibroblasts; actives raise or lower the signal
Method in brief: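 PAI-1 levels in human dermal foreskin fibroblasts were quantified by ELISA 24 h after dosing, with gain or loss analysed against DMSO. Overt cytotoxicity was checked by sulforhodamine B total-protein staining in parallel cultures.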

[15] = read-out: Intercellular Adhesion Molecule 1 (ICAM1), ICAM1 (gene 3383); assay: BSK_KF3CT_ICAM1: BioMAP Diversity Plus: KF3CT Assay for Intercellular Adhesion Molecule 1 (ICAM1) Biomarker Activity (AID 2283067); settings: primary human keratinocytes with fibroblasts; actives raise or lower the signal
Method in brief: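 Human keratinocyte–foreskin fibroblast co-culture was treated for 24 h. Cell-surface ICAM-1 was quantified by ELISA, fitted bidirectionally relative to DMSO. Cytotoxicity was checked in parallel cultures by SRB total-protein staining.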

[16] = read-out: Interferon-gamma inducible Protein 10 (IP10), CXCL10 (gene 3627); assay: BSK_KF3CT_IP10: BioMAP Diversity Plus: KF3CT Assay for Interferon-gamma inducible Protein 10 (IP10) Biomarker Activity (AID 2283068); settings: primary human keratinocytes with fibroblasts; actives raise or lower the signal
Method in brief: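 Signal is secreted/surface IP-10 by ELISA in a human primary skin co-culture of keratinocytes and foreskin fibroblasts, taken 24 h post-dosing; DMSO served as negative control.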

[17] = BSK_KF3CT_SRB: Viability Assessment in the BioMAP Diversity Plus: KF3CT Assay (AID 2283069); settings: primary human keratinocytes with fibroblasts;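 further: read 24 h after compound addition; fitted for both signal gain and loss against DMSO baseline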
Method in brief: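 SRB read-out at 560 nm (0.1% stain, TCA-fixed cells) gauges overt cytotoxicity in a human skin keratinocyte–fibroblast co-culture 24 h post-dosing. Signal change was fitted bidirectionally relative to DMSO control.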

[18] = read-out: Interleukin-1 alpha (IL1a), IL1A (gene 3552); assay: BSK_KF3CT_IL1a: BioMAP Diversity Plus: KF3CT Assay for Interleukin-1 alpha (IL1a) Biomarker Activity (AID 2283070); settings: primary human keratinocytes with fibroblasts; actives raise or lower the signal
Method in brief: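 Primary skin co-culture (keratinocytes, foreskin fibroblasts), 24 h exposure; ELISA for IL-1a; bidirectional curve fit vs DMSO.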

[19] = read-out: TIMP metallopeptidase inhibitor 2 (TIMP2), TIMP2 (gene 7077); assay: BSK_KF3CT_TIMP2: BioMAP Diversity Plus: KF3CT Assay for TIMP metallopeptidase inhibitor 2 (TIMP2) Biomarker Activity (AID 2283071); settings: primary human keratinocytes with fibroblasts; actives raise or lower the signal
Method in brief: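 TIMP-2 measured by ELISA at 24 h in human keratinocyte/fibroblast primary co-cultures exposed to chemicals. Both increases and decreases were fitted against DMSO. Parallel cultures were stained with SRB for total protein as an overt-cytotoxicity check.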

[20] = read-out: Transforming growth factor beta 1 (TGFb1), TGFB1 (gene 7040); assay: BSK_KF3CT_TGFb1: BioMAP Diversity Plus: KF3CT Assay for Transforming growth factor beta 1 (TGFb1) Biomarker Activity (AID 2283072); settings: primary human keratinocytes with fibroblasts; actives raise or lower the signal
Method in brief: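 ELISA quantifies TGF-b1 at 24 h post-dose in a primary human skin co-culture of keratinocytes and fibroblasts, with gain or loss judged against DMSO. Parallel SRB total-protein staining flags overt cytotoxicity.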

CCCCCOC(C)=O
outcome [1]: inactive | outcome [2]: inactive | outcome [3]: inactive | outcome [4]: inactive | outcome [5]: inactive | outcome [6]: inactive | outcome [7]: inactive | outcome [8]: inactive | outcome [9]: inactive | outcome [10]: inactive | outcome [11]: inactive | outcome [12]: inactive | outcome [13]: inactive | outcome [14]: inactive | outcome [15]: inactive | outcome [16]: inactive | outcome [17]: inactive | outcome [18]: inactive | outcome [19]: inactive | outcome [20]: inactive

CC(C)c1nnc2ccc(-c3ocnc3-c3cc(F)ccc3F)cn12
AC50 [1]: 0.628 µM (active) | outcome [2]: inactive | AC50 [3]: 0.354 µM (active) | outcome [4]: inactive | outcome [5]: inactive | outcome [6]: inactive | AC50 [7]: 5.62 µM (active) | outcome [8]: inactive | outcome [9]: inactive | outcome [10]: inactive | outcome [11]: inactive | AC50 [13]: 0.148 µM (active) | outcome [14]: inactive | outcome [15]: inactive | outcome [16]: inactive | outcome [17]: inactive | outcome [18]: inactive | outcome [20]: inactive

Cn1cc[nH]c1=S
outcome [1]: inactive | outcome [2]: inactive | outcome [3]: inactive | outcome [4]: inactive | outcome [5]: inactive | outcome [6]: inactive | outcome [7]: inactive | outcome [8]: inactive | outcome [9]: inactive | outcome [10]: inactive | outcome [11]: inactive | outcome [12]: inactive | outcome [13]: inactive | outcome [14]: inactive | outcome [15]: inactive | outcome [16]: inactive | outcome [17]: inactive | outcome [18]: inactive | outcome [19]: inactive | outcome [20]: inactive

CNC(C)=O
outcome [1]: inactive | outcome [2]: inactive | outcome [3]: inactive | outcome [4]: inactive | outcome [5]: inactive | outcome [6]: inactive | outcome [7]: inactive | outcome [8]: inactive | outcome [9]: inactive | outcome [10]: inactive | outcome [11]: inactive | outcome [12]: inactive | outcome [13]: inactive | outcome [14]: inactive | outcome [15]: inactive | outcome [16]: inactive | outcome [17]: inactive | outcome [18]: inactive | outcome [19]: inactive | outcome [20]: inactive

FC(F)C(F)(F)COCC1CO1 (stereo not given)
outcome [1]: inactive | outcome [2]: inactive | outcome [3]: inactive | outcome [4]: inactive | outcome [5]: inactive | outcome [6]: inactive | outcome [7]: inactive | outcome [8]: inactive | outcome [9]: inactive | outcome [10]: inactive | outcome [11]: inactive | outcome [12]: inactive | outcome [13]: inactive | outcome [14]: inactive | outcome [15]: inactive | outcome [16]: inactive | outcome [17]: inactive | outcome [18]: inactive

C[Si](C)(C)C(F)(F)C(F)(F)C(F)(F)F
outcome [1]: inactive | outcome [2]: inactive | outcome [3]: inactive | outcome [4]: inactive | outcome [5]: inactive | outcome [6]: inactive | outcome [7]: inactive | outcome [8]: inactive | AC50 [9]: 30 µM (active) | outcome [9]: inactive | outcome [11]: inactive | outcome [12]: inactive | outcome [13]: inactive | outcome [14]: inactive | outcome [15]: inactive | outcome [16]: inactive | outcome [17]: inactive | outcome [18]: inactive | outcome [19]: inactive

NC(=O)N(O)[C@@H]1COc2cc(OCc3ccccc3)ccc21
outcome [1]: inactive | outcome [2]: inactive | AC50 [3]: 10.2 µM (active) | outcome [4]: inactive | outcome [5]: inactive | outcome [6]: inactive | outcome [7]: inactive | outcome [8]: inactive | outcome [9]: inactive | outcome [10]: inactive | outcome [11]: inactive | outcome [12]: inactive | outcome [13]: inactive | outcome [14]: inactive | outcome [15]: inactive | outcome [16]: inactive | outcome [17]: inactive | outcome [18]: inactive | outcome [19]: inactive | outcome [20]: inactive
